Measured values published in PubChem BioAssay (NCI).
About 83,000 compounds went through this panel and 20% of them were active in at least one assay; those are over-represented in the sample as a whole.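 Assay: single dose, 48 h. Readout: percent growth (0 = no net growth; negative = cell death). Active: <10.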 The source made the active and inactive calls.

Legend:
Test in all cases: NCI-60 one-dose screen, 48 h (100 = growth as untreated, 0 = no growth, -100 = all killed)
Details in all cases: 10 µM unless noted
SR leukemia = system: SR leukemia
RPMI-8226 leukemia = system: RPMI-8226 leukemia
OVCAR-8 ovarian = system: OVCAR-8 ovarian
OVCAR-5 ovarian = system: OVCAR-5 ovarian
OVCAR-4 ovarian = system: OVCAR-4 ovarian
SK-OV-3 ovarian = system: SK-OV-3 ovarian
IGROV1 ovarian = system: IGROV1 ovarian
OVCAR-3 ovarian = system: OVCAR-3 ovarian
HS 578T breast = system: HS 578T breast
NCI/ADR-RES ovarian = system: NCI/ADR-RES ovarian
T-47D breast = system: T-47D breast
BT-549 breast = system: BT-549 breast
MDA-MB-435 melanoma = system: MDA-MB-435 melanoma
SW-620 colon = system: SW-620 colon
MCF7 breast = system: MCF7 breast
HCT-116 colon = system: HCT-116 colon
HCC-2998 colon = system: HCC-2998 colon
KM12 colon = system: KM12 colon

Measured: growth

N#CN1CC[C@H](C(=O)Nc2cc3cc(C(N)=O)ccc3cn2)C1
active: SR leukemia 0.903% | RPMI-8226 leukemia 8.19% | OVCAR-8 ovarian 1.62% | OVCAR-5 ovarian 5.15% | OVCAR-4 ovarian 4.32% | SK-OV-3 ovarian -10.2% | OVCAR-3 ovarian -14.4% | HS 578T breast -0.591% | NCI/ADR-RES ovarian 1.36% | T-47D breast -21.6% | BT-549 breast -5.54% | MDA-MB-435 melanoma 3.57% | SW-620 colon 6.39% | MCF7 breast 6.05% | HCT-116 colon 1.69% | HCC-2998 colon -1.56% | KM12 colon 1.65%
inactive: IGROV1 ovarian 15.7%

O=C1/C(=C/N2N=C(c3ccc4ccccc4c3)CC2c2ccccc2O)SC(=S)N1c1cccnc1 (stereo unspecified)
inactive: SR leukemia 29.2% | OVCAR-8 ovarian 28.3% | OVCAR-5 ovarian 68.6% | OVCAR-4 ovarian 66.1% | SK-OV-3 ovarian 39.4% | IGROV1 ovarian 26.4% | HS 578T breast 13.2% | NCI/ADR-RES ovarian 23.6% | T-47D breast 44.5% | SW-620 colon 24% | MCF7 breast 17.3% | HCT-116 colon 10.9% | HCC-2998 colon 28.5% | KM12 colon 18.2%
active: RPMI-8226 leukemia -8.29% | OVCAR-3 ovarian 7.76% | BT-549 breast 6.36% | MDA-MB-435 melanoma -48.7%

CCOC(=O)c1c(C)oc2ncnc(N3CCN(C(=S)Nc4ccccc4)CC3)c12
inactive: SR leukemia 94.5% | RPMI-8226 leukemia 83.3% | OVCAR-8 ovarian 94% | OVCAR-5 ovarian 90% | OVCAR-4 ovarian 85.1% | SK-OV-3 ovarian 96.9% | IGROV1 ovarian 95.4% | OVCAR-3 ovarian 103% | HS 578T breast 87% | NCI/ADR-RES ovarian 90.3% | T-47D breast 78.7% | BT-549 breast 92.4% | MDA-MB-435 melanoma 102% | SW-620 colon 90.5% | MCF7 breast 93.1% | HCT-116 colon 97.3% | HCC-2998 colon 99.3% | KM12 colon 96.4%

COc1cc(/C=C/c2cc(/C=C/c3ccc(O)c(OC)c3)n(-c3c(Cl)cccc3Cl)c(=O)n2)ccc1O
inactive: OVCAR-5 ovarian 57.6% | OVCAR-4 ovarian 56.3% | SK-OV-3 ovarian 47.7% | IGROV1 ovarian 33.5% | OVCAR-3 ovarian 10.7% | HS 578T breast 36.3% | NCI/ADR-RES ovarian 55.2% | T-47D breast 24.1% | BT-549 breast 15.2% | SW-620 colon 10.4% | MCF7 breast 13.7% | HCC-2998 colon 41.8% | KM12 colon 12.1%
active: SR leukemia 4.12% | RPMI-8226 leukemia 0.562% | OVCAR-8 ovarian 7.53% | MDA-MB-435 melanoma 4.57% | HCT-116 colon 4.63%

O=C(Cc1ccc(/C=C/C(=O)c2ncc[nH]2)cc1)Nc1ccccc1
active: SR leukemia 1.14% | RPMI-8226 leukemia -0.0972% | MCF7 breast 9.95%
inactive: OVCAR-8 ovarian 22.1% | OVCAR-5 ovarian 78.5% | OVCAR-4 ovarian 68.2% | SK-OV-3 ovarian 75.9% | IGROV1 ovarian 63.5% | OVCAR-3 ovarian 17.7% | HS 578T breast 80.7% | NCI/ADR-RES ovarian 31.1% | T-47D breast 39.9% | BT-549 breast 54.2% | MDA-MB-435 melanoma 57.3% | SW-620 colon 14.2% | HCT-116 colon 44.2% | HCC-2998 colon 90.4% | KM12 colon 12.8%

Cc1cc(N2CCCCCC2)nc(NC2CCCC(Nc3ccnc4cc(Cl)ccc34)C2)n1 (stereo unspecified)
active: SR leukemia -65.8% | RPMI-8226 leukemia -57% | OVCAR-8 ovarian -85.3% | OVCAR-5 ovarian -24.8% | OVCAR-4 ovarian -63.9% | SK-OV-3 ovarian -82.8% | IGROV1 ovarian -47.1% | OVCAR-3 ovarian -78.6% | HS 578T breast -51.3% | NCI/ADR-RES ovarian -72.2% | T-47D breast -50.3% | BT-549 breast -85.1% | MDA-MB-435 melanoma -87.7% | SW-620 colon -76.9% | MCF7 breast -56.8% | HCT-116 colon -95.9% | HCC-2998 colon -80.3% | KM12 colon -75.5%

COc1ccc(-n2nc(C)c3c(Oc4ccc(NC(=O)Nc5c(Cl)cccc5Cl)cc4)ncnc32)cc1
inactive: SR leukemia 111% | RPMI-8226 leukemia 102% | OVCAR-8 ovarian 97.4% | OVCAR-5 ovarian 112% | OVCAR-4 ovarian 99.9% | SK-OV-3 ovarian 89% | IGROV1 ovarian 101% | OVCAR-3 ovarian 112% | HS 578T breast 92% | NCI/ADR-RES ovarian 102% | T-47D breast 87.4% | BT-549 breast 117% | MDA-MB-435 melanoma 100% | SW-620 colon 95.7% | MCF7 breast 96.4% | HCT-116 colon 109% | HCC-2998 colon 100% | KM12 colon 100%

CN1C(=O)C2(SCC(C(=O)NCc3ccccc3)N2C(=O)C2CCCCC2)c2ccccc21 (stereo unspecified)
inactive: SR leukemia 83.3% | RPMI-8226 leukemia 95% | OVCAR-8 ovarian 92% | OVCAR-5 ovarian 105% | OVCAR-4 ovarian 88.1% | SK-OV-3 ovarian 114% | IGROV1 ovarian 88% | OVCAR-3 ovarian 90.5% | HS 578T breast 89.3% | NCI/ADR-RES ovarian 94.2% | T-47D breast 101% | BT-549 breast 98.3% | MDA-MB-435 melanoma 81.2% | SW-620 colon 91.8% | MCF7 breast 94.8% | HCT-116 colon 96.2% | HCC-2998 colon 109% | KM12 colon 92.1%

CC1=C[C@H]2c3c(c(O)c(O)c4oc(-c5ccccc5)cc(=O)c34)[C@H](c3cc(O)c(O)c4oc(-c5ccccc5)cc(=O)c34)[C@H]2C(C)(C)C1
inactive: OVCAR-5 ovarian 20% | OVCAR-4 ovarian 10.4% | NCI/ADR-RES ovarian 17.5%
active: SR leukemia 0.0772% | RPMI-8226 leukemia 7.2% | OVCAR-8 ovarian 8.73% | SK-OV-3 ovarian -3.99% | IGROV1 ovarian -31.1% | OVCAR-3 ovarian 7.79% | HS 578T breast 5.98% | T-47D breast 4.7% | BT-549 breast 0.289% | MDA-MB-435 melanoma -32.9% | SW-620 colon 7.43% | MCF7 breast 9.62% | HCT-116 colon -56.3% | HCC-2998 colon 0.939% | KM12 colon -14.9%

CCOC(=O)c1sc2nc(-c3cccc(OC)c3)nc(N3CCOCC3)c2c1C
inactive: SR leukemia 98.4% | RPMI-8226 leukemia 87.8% | OVCAR-8 ovarian 102% | OVCAR-5 ovarian 96.6% | OVCAR-4 ovarian 96.2% | SK-OV-3 ovarian 102% | IGROV1 ovarian 87.3% | OVCAR-3 ovarian 108% | HS 578T breast 104% | NCI/ADR-RES ovarian 90% | T-47D breast 92.8% | BT-549 breast 94.9% | MDA-MB-435 melanoma 96.9% | SW-620 colon 110% | MCF7 breast 90.4% | HCT-116 colon 96.6% | HCC-2998 colon 99.6% | KM12 colon 97.5%

CCOC(=O)c1csc(NC(=O)COc2cccc(/C=C3\CSc4ccccc4C3=O)c2)n1
active: SR leukemia -86.4% | RPMI-8226 leukemia -71.2% | IGROV1 ovarian 1.28% | OVCAR-3 ovarian -25.7% | HS 578T breast -11% | BT-549 breast -88% | SW-620 colon -65.5% | MCF7 breast 2.02% | HCT-116 colon 4.95% | HCC-2998 colon -31.8% | KM12 colon -64.4%
inactive: OVCAR-8 ovarian 20.3% | OVCAR-5 ovarian 56.4% | OVCAR-4 ovarian 83.6% | SK-OV-3 ovarian 35% | NCI/ADR-RES ovarian 44.1% | T-47D breast 73.8% | MDA-MB-435 melanoma 17.9%

Cc1cc(N2CCN(C)CC2)nc(NC2CCCC(Nc3ccnc4cc(Cl)ccc34)C2)n1 (stereo unspecified)
active: SR leukemia -31% | RPMI-8226 leukemia -47.8% | OVCAR-8 ovarian 5.87% | OVCAR-5 ovarian 9.67% | OVCAR-3 ovarian -18.7% | HS 578T breast -18.7% | T-47D breast -48.5% | BT-549 breast -41.9% | MDA-MB-435 melanoma -86% | SW-620 colon 2.79% | MCF7 breast -10.5% | HCT-116 colon -69.6% | HCC-2998 colon 8.13%
inactive: OVCAR-4 ovarian 20.3% | SK-OV-3 ovarian 18.6% | IGROV1 ovarian 10.5% | NCI/ADR-RES ovarian 18.7% | KM12 colon 10.4%

N#CN1CCC[C@H]1C(=O)N1CCc2c(-c3[nH]nc4ncccc34)cccc21
active: SR leukemia 6.84% | OVCAR-8 ovarian 1.11% | SK-OV-3 ovarian -1.17% | OVCAR-3 ovarian -32% | HS 578T breast -2.6% | NCI/ADR-RES ovarian 8.38% | BT-549 breast -37.6% | MDA-MB-435 melanoma -61.6% | MCF7 breast 5.76% | HCT-116 colon -19.6% | HCC-2998 colon -6.99% | KM12 colon -14%
inactive: RPMI-8226 leukemia 18.1% | OVCAR-5 ovarian 56.3% | OVCAR-4 ovarian 18.5% | IGROV1 ovarian 17.1% | T-47D breast 13% | SW-620 colon 15.1%

COc1ccc(SC2c3cc(OC)c(OC)cc3Oc3nc(N)c(C#N)c(N)c32)cc1 (stereo unspecified)
active: SR leukemia -36.2% | RPMI-8226 leukemia -36.1% | OVCAR-8 ovarian -85.4% | OVCAR-5 ovarian -71.7% | OVCAR-4 ovarian -97.1% | SK-OV-3 ovarian -81.3% | IGROV1 ovarian -77.1% | OVCAR-3 ovarian -96.1% | HS 578T breast -2.22% | NCI/ADR-RES ovarian -16.3% | T-47D breast -41.9% | BT-549 breast -79.1% | MDA-MB-435 melanoma -84.4% | SW-620 colon -64.5% | MCF7 breast -58.9% | HCT-116 colon -88.6% | HCC-2998 colon -84.3% | KM12 colon -79%

CCOc1cc2ncc(C#N)c(Nc3ccc(F)c(Cl)c3)c2cc1NC(=O)CC1CCSS1 (stereo unspecified)
active: SR leukemia -27.8% | RPMI-8226 leukemia -5.51% | OVCAR-8 ovarian -41.7% | OVCAR-5 ovarian -40.6% | OVCAR-4 ovarian -69.4% | SK-OV-3 ovarian -91.7% | IGROV1 ovarian -45.9% | OVCAR-3 ovarian -86.3% | HS 578T breast -17.4% | NCI/ADR-RES ovarian -30.3% | T-47D breast -48.4% | BT-549 breast -25.3% | MDA-MB-435 melanoma -92.1% | SW-620 colon -49% | MCF7 breast -34.7% | HCT-116 colon -61.7% | HCC-2998 colon -74% | KM12 colon -77.6%

CCN1CCN(c2nc(NCCNc3ccnc4cc(Cl)ccc34)c3ccccc3n2)CC1
inactive: OVCAR-5 ovarian 53.7% | OVCAR-4 ovarian 33.7% | SK-OV-3 ovarian 51.8% | IGROV1 ovarian 28.6% | HS 578T breast 49.8% | NCI/ADR-RES ovarian 70.3% | BT-549 breast 51.8% | MCF7 breast 18.6% | HCC-2998 colon 35.8%
active: SR leukemia -25.5% | RPMI-8226 leukemia -25.4% | OVCAR-8 ovarian 2.98% | OVCAR-3 ovarian 8.7% | T-47D breast -10.8% | MDA-MB-435 melanoma -66.2% | SW-620 colon 1.44% | HCT-116 colon 1.44% | KM12 colon 7.58%

Cc1ccc(C2Oc3ccccc3C3CC(c4cccs4)=NN32)cc1 (stereo unspecified)
inactive: SR leukemia 102% | RPMI-8226 leukemia 95.3% | OVCAR-8 ovarian 99.7% | OVCAR-5 ovarian 102% | OVCAR-4 ovarian 93.6% | SK-OV-3 ovarian 90.1% | IGROV1 ovarian 80.2% | OVCAR-3 ovarian 100% | HS 578T breast 86.7% | NCI/ADR-RES ovarian 96.6% | T-47D breast 94.7% | BT-549 breast 86.6% | MDA-MB-435 melanoma 103% | SW-620 colon 102% | MCF7 breast 80.4% | HCT-116 colon 99.9% | HCC-2998 colon 98.7% | KM12 colon 94.3%
